Screening results as filed in PubChem.
Mcl1-Bid inh: disrupts binding of human Mcl-1 to Bid peptide; Q07820; inhibition, % at 21.7 µM; TR-FRET Mcl-1/Bid-Dy647 peptide binding, 1536-well; 0.97% of 220,000 active;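 active = compounds that cut the binding signal by more than half at the single screening dose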;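 note: His-tagged Mcl-1 with europium anti-His antibody binding Bid BH3 peptide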
Target sequence (Q07820 whole entry, looked up): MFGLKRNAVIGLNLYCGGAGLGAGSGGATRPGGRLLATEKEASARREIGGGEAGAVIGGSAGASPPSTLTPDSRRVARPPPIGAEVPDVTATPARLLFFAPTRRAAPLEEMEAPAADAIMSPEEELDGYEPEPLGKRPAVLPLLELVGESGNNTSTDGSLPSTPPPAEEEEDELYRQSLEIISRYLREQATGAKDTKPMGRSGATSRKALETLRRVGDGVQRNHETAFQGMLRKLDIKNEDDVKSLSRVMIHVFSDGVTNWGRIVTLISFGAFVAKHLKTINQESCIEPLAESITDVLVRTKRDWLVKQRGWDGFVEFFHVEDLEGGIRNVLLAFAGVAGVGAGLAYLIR
eIF4E 4G PPI: eIF4E/eIF4G interaction inhibition in translation initiation | TR-FRET eIF4E-eIF4GI(517-606) binding, 2 h | inhibition, % at 21.7 µM | 0.37% of 220,000 active
NCF1 inh: blocks human p47phox regulatory protein of NADPH oxidases. P14598. p47phox/p22phox peptide binding, fluorescence polarization, 2 h. inhibition, % at 24.7 µM. 0.53% of 220,000 active
Target sequence (P14598 whole entry, looked up): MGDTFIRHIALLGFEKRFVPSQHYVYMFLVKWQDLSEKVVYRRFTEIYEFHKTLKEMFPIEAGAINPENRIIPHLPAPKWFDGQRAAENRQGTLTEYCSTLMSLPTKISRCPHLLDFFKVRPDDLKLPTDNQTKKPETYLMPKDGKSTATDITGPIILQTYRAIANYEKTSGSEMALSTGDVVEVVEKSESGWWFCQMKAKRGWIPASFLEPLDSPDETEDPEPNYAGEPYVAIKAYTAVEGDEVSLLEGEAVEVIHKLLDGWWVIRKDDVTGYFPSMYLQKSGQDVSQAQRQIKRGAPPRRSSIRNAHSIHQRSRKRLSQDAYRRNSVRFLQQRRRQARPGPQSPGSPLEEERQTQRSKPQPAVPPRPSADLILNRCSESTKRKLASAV
14-3-3 Bad inh: disrupts binding of bovine 14-3-3 zeta to phospho-Bad peptide; TR-FRET 14-3-3zeta/Dy647-pBad peptide displacement, 1 h; inhibition, % at 21.7 µM; P63103; 0.71% of 220,000 active;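 active = inhibition above about 70%, limit read from the data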
Mcl1-Noxa inh: disrupts binding of human Mcl-1 to Noxa peptide. Q07820. TR-FRET Mcl-1/Noxa peptide binding, 2 h. inhibition, % at 21.7 µM. AID 1022. 1.5% of 220,000 active;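 active = compounds that cut the protein-peptide binding signal by more than 50% relative to plate controls in a single-dose test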;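 note: His-tagged Mcl-1 with rhodamine Noxa BH3 peptide and terbium anti-His antibody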
Bim-Mcl-1: inhibitors of Bim-Mcl-1 interaction, human; Bead-based flow cytometry, Bim peptide-Mcl-1 binding; inhibition, % at 10 µM; 0.1% of 190,000 active; AID 1009; in the data active = inhibition above about 40%
Hits are given with their value; [ ] = another dose, or the depositor's remark. The list is not random: actives were taken first. Their share in the collection is about 3.3%.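 Rule for the calls, unless noted: active = inhibition above about 30% (limit read from the data); inactive = the rest.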

Results for CCOC(=O)c1sc2ncn(/N=C/c3ccc(O)c(OC)c3)c(=O)c2c1C ?
Mcl1-Bid inh: inactive; eIF4E 4G PPI: inactive; NCF1 inh: inactive; 14-3-3 Bad inh: inactive; Mcl1-Noxa inh: 53.1; Bim-Mcl-1: inactive

What do the screens show for `CCN1CCN(Cc2ccc(NC(=O)c3cc(NC(=O)C4=NN(c5ccccc5)C(=O)C4)cc(OC)c3)cc2C(F)(F)F)CC1`?
Mcl1-Bid inh: inactive; eIF4E 4G PPI: inactive; NCF1 inh: inactive; 14-3-3 Bad inh: inactive; Mcl1-Noxa inh: 69

How did O=C(COC(=O)c1ccc2c(c1)C(=O)N(Cc1ccncc1)C2=O)Nc1cccc2ccccc12 do in these assays?
Mcl1-Bid inh: inactive; eIF4E 4G PPI: inactive; NCF1 inh: inactive; 14-3-3 Bad inh: inactive; Mcl1-Noxa inh: inactive; Bim-Mcl-1: inactive

What do the screens show for `CCNC(=O)c1ccc(CSc2ccc(Cl)cc2)cc1`?
Mcl1-Bid inh: inactive; eIF4E 4G PPI: 36; NCF1 inh: inactive; 14-3-3 Bad inh: inactive; Mcl1-Noxa inh: inactive; Bim-Mcl-1: inactive

Results for COc1ccccc1NC(=O)C(Sc1ccccc1)c1ccccc1 (centres undefined) ?
Mcl1-Bid inh: inactive; eIF4E 4G PPI: inactive; NCF1 inh: inactive; 14-3-3 Bad inh: inactive; Mcl1-Noxa inh: inactive; Bim-Mcl-1: inactive

How did CCOc1ccc(NC(=O)c2ccc(NC(=O)c3cn4c5c(c(N6CCN(C)CC6)c(F)cc5c3=O)OCC4C)cc2)cc1 (centres undefined) do in these assays?
Mcl1-Bid inh: inactive; eIF4E 4G PPI: inactive; NCF1 inh: 82; 14-3-3 Bad inh: inactive; Mcl1-Noxa inh: inactive; Bim-Mcl-1: inactive

What do the screens show for `COc1ccc(-c2cc(C(=O)NCC3CCCO3)c3cc(C)ccc3n2)cc1` (centres undefined)?
Mcl1-Bid inh: inactive; eIF4E 4G PPI: inactive; NCF1 inh: inactive; 14-3-3 Bad inh: 77; Mcl1-Noxa inh: inactive; Bim-Mcl-1: inactive

How did N#C/C(=C\c1ccncc1)c1nc2ccccc2o1 do in these assays?
Mcl1-Bid inh: inactive; eIF4E 4G PPI: 96; NCF1 inh: inactive; 14-3-3 Bad inh: inactive; Mcl1-Noxa inh: inactive

How did CCOC(=O)c1c(NC(=O)c2ccccc2N(C)S(=O)(=O)c2ccccc2)sc2c1CCCC2 do in these assays?
Mcl1-Bid inh: inactive; eIF4E 4G PPI: inactive; NCF1 inh: inactive; 14-3-3 Bad inh: inactive; Mcl1-Noxa inh: inactive; Bim-Mcl-1: 53

How did N#Cc1c2nc3ccccc3nc2n2cc(NC(=O)c3ccc(F)cc3)ccc12 do in these assays?
Mcl1-Bid inh: 86; eIF4E 4G PPI: inactive; NCF1 inh: 55; 14-3-3 Bad inh: 78[fluorescence artefact?]; Mcl1-Noxa inh: 111; Bim-Mcl-1: inactive

How did CCN(CC)c1ccc(/C=C2\SC(=O)N(C(C)C)C2=O)o1 do in these assays?
Mcl1-Bid inh: inactive; eIF4E 4G PPI: inactive; NCF1 inh: inactive; 14-3-3 Bad inh: inactive; Mcl1-Noxa inh: inactive

How did Cc1[nH]n(-c2ccccc2)c(=O)c1/C=N/NC(=O)c1cccc([N+](=O)[O-])c1 do in these assays?
Mcl1-Bid inh: inactive; eIF4E 4G PPI: inactive; NCF1 inh: inactive; 14-3-3 Bad inh: inactive; Mcl1-Noxa inh: inactive; Bim-Mcl-1: inactive

Results for CC1=C(C#N)C(=O)NC(=O)/C1=C\c1ccc(-c2cc(C)c(C)cc2[N+](=O)[O-])o1 ?
Mcl1-Bid inh: 92; eIF4E 4G PPI: 48; NCF1 inh: inactive; 14-3-3 Bad inh: inactive; Mcl1-Noxa inh: 100; Bim-Mcl-1: inactive

How did COc1ccc2nc(NC(=O)c3ccc(-c4cccc([N+](=O)[O-])c4)o3)sc2c1 do in these assays?
Mcl1-Bid inh: 78.6; eIF4E 4G PPI: inactive; NCF1 inh: inactive; 14-3-3 Bad inh: inactive; Mcl1-Noxa inh: 62.0; Bim-Mcl-1: inactive

Results for C=CCc1cc(Cl)ccc1OC(=O)Nc1cccc(Cl)c1 ?
Mcl1-Bid inh: inactive; eIF4E 4G PPI: inactive; NCF1 inh: inactive; 14-3-3 Bad inh: inactive; Mcl1-Noxa inh: inactive

How did O=C(Nc1sc2c(c1C(=O)O)CCCCC2)c1ccccc1 do in these assays?
Mcl1-Bid inh: inactive; eIF4E 4G PPI: inactive; NCF1 inh: inactive; 14-3-3 Bad inh: inactive; Mcl1-Noxa inh: inactive; Bim-Mcl-1: inactive

What do the screens show for `COc1ccc(/C=C(/NC(=O)c2ccccc2Cl)C(=O)O)cc1`?
Mcl1-Bid inh: inactive; eIF4E 4G PPI: inactive; NCF1 inh: inactive; 14-3-3 Bad inh: inactive; Mcl1-Noxa inh: inactive; Bim-Mcl-1: inactive

What do the screens show for `O=C1c2ccccc2C(=O)N1/N=C/c1ccc(O)c(O)c1`?
Mcl1-Bid inh: inactive; eIF4E 4G PPI: inactive; NCF1 inh: inactive; 14-3-3 Bad inh: inactive; Mcl1-Noxa inh: 72; Bim-Mcl-1: inactive

Results for CNC(=O)CCc1[nH]c2ccccc2c1Sc1ccccc1 ?
Mcl1-Bid inh: inactive; eIF4E 4G PPI: inactive; NCF1 inh: 33.5; 14-3-3 Bad inh: inactive; Mcl1-Noxa inh: inactive; Bim-Mcl-1: inactive

How did O=C1COc2ccc(C(=O)/C=C/c3ccccc3)cc2N1 do in these assays?
Mcl1-Bid inh: inactive; eIF4E 4G PPI: inactive; NCF1 inh: inactive; 14-3-3 Bad inh: inactive; Mcl1-Noxa inh: inactive; Bim-Mcl-1: inactive

How did CCN(CCO)c1ncnc2c1sc1nc(C(C)C)c3c(c12)CC(C)(C)OC3 do in these assays?
Mcl1-Bid inh: inactive; eIF4E 4G PPI: inactive; NCF1 inh: inactive; 14-3-3 Bad inh: inactive; Mcl1-Noxa inh: inactive; Bim-Mcl-1: inactive

Results for Clc1ccc2nc(CN3CCCc4ccccc43)cn2c1 ?
Mcl1-Bid inh: 100; eIF4E 4G PPI: inactive; NCF1 inh: inactive; 14-3-3 Bad inh: inactive; Mcl1-Noxa inh: inactive; Bim-Mcl-1: inactive

What do the screens show for `O=C(O)C(Cc1ccccc1)N1C(=O)/C(=C/c2cccc3ccccc23)SC1=S` (centres undefined)?
Mcl1-Bid inh: 91; eIF4E 4G PPI: inactive; NCF1 inh: inactive; 14-3-3 Bad inh: inactive; Mcl1-Noxa inh: 78; Bim-Mcl-1: inactive

Results for C=C(C(=O)c1ccccc1)C(C(=C)C(=O)c1ccccc1)c1ccc(OC)cc1 ?
Mcl1-Bid inh: 69.1; eIF4E 4G PPI: inactive; NCF1 inh: inactive; 14-3-3 Bad inh: inactive; Mcl1-Noxa inh: inactive

How did Cc1ccc(/C=C/C(=O)O)cc1S(=O)(=O)N(C)CCO do in these assays?
Mcl1-Bid inh: inactive; eIF4E 4G PPI: inactive; NCF1 inh: inactive; 14-3-3 Bad inh: inactive; Mcl1-Noxa inh: inactive; Bim-Mcl-1: inactive

Results for Cc1ccc(-c2ccc(/C=C3/NC(=O)NC3=O)o2)cc1[N+](=O)[O-] ?
Mcl1-Bid inh: 73; eIF4E 4G PPI: inactive; NCF1 inh: inactive; 14-3-3 Bad inh: 90[fluorescence artefact?]; Mcl1-Noxa inh: 77; Bim-Mcl-1: inactive

How did CCn1c(C)cc(/C=C2/NC(=O)N(CC(=O)Nc3cccc(C)c3)C2=O)c1C do in these assays?
Mcl1-Bid inh: 85; eIF4E 4G PPI: inactive; NCF1 inh: 59; 14-3-3 Bad inh: inactive; Mcl1-Noxa inh: 54; Bim-Mcl-1: inactive

What do the screens show for `COC(C[C@@H](O)[C@H](C)[C@@H](O)COCc1ccccc1)OC`?
Mcl1-Bid inh: inactive; eIF4E 4G PPI: inactive; NCF1 inh: inactive; 14-3-3 Bad inh: inactive; Mcl1-Noxa inh: inactive

How did C#CCn1cc(C=C2C(=O)c3ccccc3C2=O)c2ccccc21 do in these assays?
Mcl1-Bid inh: inactive; eIF4E 4G PPI: inactive; NCF1 inh: 81; 14-3-3 Bad inh: inactive; Mcl1-Noxa inh: 55; Bim-Mcl-1: inactive

What do the screens show for `CC1=CCC[C@@H]2[C@@](C)(CC/C(C)=C/C(=O)O)[C@H](C)CC[C@@]12C`?
Mcl1-Bid inh: inactive; eIF4E 4G PPI: inactive; NCF1 inh: inactive; 14-3-3 Bad inh: inactive; Mcl1-Noxa inh: inactive; Bim-Mcl-1: inactive
